Assay results as given in PubChem BioAssay AID624481 (The Scripps Research Institute Molecular Screening Center, 2012).
Unmarked numbers belong to inactive results. Activity calls are given as the source filed them. Cut-off read from the data, not from the text of the source: active = inhibition above about 50%; inactive = the rest.

biological target: Prolyl endopeptidase-like (Mus musculus) (UniProt Q8C167); assay: purified PREPL inhibitors, PREPL inhibitor project, biochemical, gel-based competitive ABPP, fluorescence, HTS hits (AID 624481); conditions: at 20 µM, stronger effect = higher value
Sequence (Q8C167 whole entry, looked up): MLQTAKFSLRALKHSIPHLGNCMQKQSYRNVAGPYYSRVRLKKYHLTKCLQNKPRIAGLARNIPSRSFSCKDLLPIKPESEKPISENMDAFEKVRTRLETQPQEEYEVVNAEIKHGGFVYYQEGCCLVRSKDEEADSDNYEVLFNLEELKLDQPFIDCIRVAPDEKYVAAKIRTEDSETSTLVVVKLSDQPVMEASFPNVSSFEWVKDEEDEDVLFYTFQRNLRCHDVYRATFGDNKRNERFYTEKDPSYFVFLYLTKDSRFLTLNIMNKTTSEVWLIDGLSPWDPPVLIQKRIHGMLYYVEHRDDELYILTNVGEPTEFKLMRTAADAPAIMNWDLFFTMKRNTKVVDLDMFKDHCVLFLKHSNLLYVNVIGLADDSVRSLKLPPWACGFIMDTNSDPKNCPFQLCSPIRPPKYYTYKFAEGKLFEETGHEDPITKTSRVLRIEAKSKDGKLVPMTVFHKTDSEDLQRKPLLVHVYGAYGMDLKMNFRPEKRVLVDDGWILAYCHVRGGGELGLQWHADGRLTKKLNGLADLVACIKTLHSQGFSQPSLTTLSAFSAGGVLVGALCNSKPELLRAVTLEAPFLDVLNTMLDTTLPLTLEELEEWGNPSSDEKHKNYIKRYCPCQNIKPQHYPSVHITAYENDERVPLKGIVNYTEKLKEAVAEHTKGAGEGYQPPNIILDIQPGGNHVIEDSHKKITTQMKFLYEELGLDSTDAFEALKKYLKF

Row | SMILES | inhibition
1 | C#CCOCCOCCOCCNc1nc(N2CCN(C(=O)CCCCCCCCCCNC(=O)Cn3cc(CCCCCN)nn3)CC2)nc(N2CCN(C(=O)CCCCCCCCCCNC(=O)[C@H](CO)n3cc(CCCCCN)nn3)CC2)n1 | -38%
2 | COc1ccc(C=NNc2cc(C)nc3ccc(OC)cc23)c(OC)c1 | 6%
3 | COc1ccc(N2CCN(C(=O)CN3C(=O)NC(C)(c4ccc5ccccc5c4)C3=O)CC2)cc1 (configuration not stated) | -26%
4 | CC(C)c1ccc(CNc2ccc(N3CCOCC3)cc2)cc1 | -12%
5 | C#CCOCCOCCOCCNc1nc(N2CCN(C(=O)[C@H](Cc3cc4ccccc4[nH]3)n3cc([C@@H](N)C(C)CC)nn3)CC2)nc(N2CCN(C(=O)[C@H](CCCCN)n3cc([C@@H](N)CC(C)C)nn3)CC2)n1 (some centres not stated) | -29%
6 | COc1ccc(Cn2c(SCc3ccccc3C)nc3cc(OC)c(OC)cc3c2=N)cc1 | 52% (active)
7 | Cc1cccc(C2CC(c3ccc(F)cc3)Nc3nc(N)nn32)c1 (configuration not stated) | -26%
8 | C#CCOCCOCCOCCNc1nc(N2CCN(C(=O)[C@H](CCCCN)n3cc([C@@H](N)C(C)CC)nn3)CC2)nc(N2CCN(C(=O)[C@H](Cc3cc4ccccc4[nH]3)n3cc([C@@H](N)CC(C)C)nn3)CC2)n1 (some centres not stated) | -8%
9 | CCN1C(=O)/C(=C\N2CCN(c3ccccc3)CC2)SC1=S | -14%
10 | Oc1cc(Nc2ccncc2)cc2cccnc12 | -59%
11 | CCCCCNc1nc(N2CCCC2)c2c(c1C#N)CCN(C)C2 | -89%
12 | O=c1cc(-c2ccc(O)c(O)c2)oc2cc(O[C@@H]3O[C@H](CO)[C@@H](O)[C@H](O)[C@H]3O)cc(O)c12 | -12%
13 | Oc1c(CN2CCCCC2)cc(COCc2ccccc2)c2cccnc12 | 92% (active)
14 | CCN1CCCC1CNC(=O)c1ccc2c(c1)NC(=O)/C(=C\c1ccc(OC)c(OC)c1)S2 (configuration not stated) | 3%
15 | Cc1cccn2c(=O)c3cc(C(=O)NCCc4ccccc4)c(=N)n(CCCn4ccnc4)c3nc12 | -33%
16 | COc1ccc2cc1Oc1ccc(cc1)C[C@H]1c3cc(c(OC)cc3CCN1C)Oc1c(OC)c(OC)cc3c1[C@H](C2)N(C)CC3 | -30%
17 | CCCCN1C(=N)N([C@@H](CN2CCC[C@H]2CN2C(N)=NC[C@@H]2Cc2ccccc2)C(C)C)C[C@H]1Cc1ccccc1 | -44%
18 | COc1cc2c(cc1OC)C(Cc1ccc(O)c(Oc3ccc(C[C@H]4c5cc(OC)c(OC)cc5CCN4C)cc3)c1)N(C)CC2 (some centres not stated) | 66% (active)
19 | C#CCOCCOCCOCCNc1nc(N2CCN(C(=O)CCCCCCCCCCNC(=O)[C@H](CCCCN)n3cc(CCO)nn3)CC2)nc(N2CCN(C(=O)CCCCCCCCCCNC(=O)[C@H](CCCCN)n3cc(C[C@@H](C)CC)nn3)CC2)n1 | -141%

Row | SMILES | inhibition
20 | Nc1nn(-c2ccccc2)c(N)c1N=Nc1cccc(F)c1 | 0%
21 | Cc1cc(OCC(=O)Nc2ccc(N3CCN(C)CC3)cc2)ccc1Cl | -14%
22 | C#CCOCCOCCOCCNc1nc(N2CCN(C(=O)[C@H](CCCCN)n3cc([C@@H](N)CC(C)C)nn3)CC2)nc(N2CCN(C(=O)[C@H](Cc3cc4ccccc4[nH]3)n3cc([C@@H](N)Cc4ccc(O)cc4)nn3)CC2)n1 | -71%
23 | CC(=O)N1CCN(c2ccc(NCc3cccc4ccccc34)cc2)CC1 | -26%
24 | C#CCOCCOCCOCCNc1nc(N2CCN(C(=O)C(Cc3ccc(O)cc3)n3cc(C(N)CC(C)C)nn3)CC2)nc(N2CCN(C(=O)C(Cc3cc4ccccc4[nH]3)n3cc(C(N)Cc4ccc(O)cc4)nn3)CC2)n1 (configuration not stated) | -100%
25 | C#CCOCCOCCOCCNc1nc(N2CCN(C(=O)CCCCCCCCCCNC(=O)Cn3cc(CCCCCN)nn3)CC2)nc(N2CCN(C(=O)CCCCCCCCCCNC(=O)[C@H](CO)n3cc(CCCSC)nn3)CC2)n1 | 31%
26 | CN(C)c1ccc(C(CNC(=O)c2ccccc2)c2c[nH]c3ccccc23)cc1 (configuration not stated) | 13%
27 | CN1CCN(C(=O)C2=C[C@@H](c3ccc(C(F)(F)F)cc3)C[C@@H](OCCCCO)O2)CC1 | -28%
28 | Cc1c(C#N)c(N=CN(C)C)c(C(=O)c2ccc(Br)cc2)n1-c1ccc(Cl)cc1 | -59%
29 | CCCCCNC(=O)c1ccc2c(=O)[nH]c3c(C(=O)NCC4CCCO4)sc(=S)n3c2c1 (configuration not stated) | -19%
30 | CC(=O)N1CCN(c2ccc(NCc3ccc(-c4cccc(Cl)c4)o3)cc2)CC1 | 39%
31 | CCc1ccc(Nc2n[n+](-c3ccccc3)c(-c3ccc(N(CC)CC)cc3)s2)cc1 | -100%
32 | O=C(C1=C[C@@H](c2ccc(Br)cc2)C[C@@H](OCc2ccc(CO)cc2)O1)N1CCOCC1 | -26%
33 | COc1ccc2cc1Oc1ccc(cc1)C[C@H]1c3cc(c(OC)cc3CCN1C)Oc1c(O)c(OC)cc3c1[C@H](C2)N(C)CC3 | 0%
34 | Cc1ccc(OCC(=O)Nc2ccc(N3CCN(C(=O)c4ccco4)CC3)cc2)c(C)c1 | -7%
35 | CC(C)Nc1ccc(Nc2ccnc3cc4ccccc4cc23)cc1 | -11%
36 | Cc1cc(N2CCN(C)CC2)nc2ccc(NC(=O)CCC(=O)N3CCN(c4ccc([N+](=O)[O-])cc4)CC3)cc12 | -92%
37 | O=C(C1=C[C@@H](c2ccc(C(F)(F)F)cc2)C[C@@H](OCCCCO)O1)N1CCN(Cc2ccccc2)CC1 | -70%
